Test results as given in PubChem BioAssay.
Active and inactive are the calls of the source.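 Rule for the calls, unless noted: active = compound raises GLP1 secretion from the human gut endocrine cells, with no numeric limit stated; inactive = the rest.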

Columns and labels:
[1] = Wnt pathway potentiators raising nuclear beta-catenin – imaging, WNT3A-conditioned medium, mouse C2C12, NPC library, primary screen (AID 1117326; in the data active = nuclear beta-catenin stimulation mostly above about 4.2%, no sharp cut-off; inactive = mostly below about 10%; note: reference of the scale not given here); conditions: stronger effect = higher value
[2] = stimulators of insulin release from INS-1E, primary screen, cell-based, 5 mM glucose, NPC library (AID 1117329;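 active = compound raises insulin release from rat beta cells at 5 mM glucose, no numeric limit stated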; note: reference of the scale not given here); conditions: rat INS-1E insulin secretion, at 10 µM, stronger effect = higher value
[3] = growth inhibition of GSK3B-pretreated HCT116 cells – cell-based, CellTiter-Glo, 0.2 to 20 µM (AID 1117336;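 active = compounds lowering colon cancer cell viability after pretreatment blocking the GSK3B kinase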); conditions: HCT116 viability after GSK3B inhibitor, at 20 µM, stronger effect = higher value
[4] = inhibition of endothelial tube formation, primary screen, imaging, VEGF stimulated, CD31 staining, tube area, NPC library (AID 1117340;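 active = compound that reduces growth-factor-driven endothelial tube area in a mixed cell culture, no cutoff stated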); conditions: VEGF-stimulated ADSC/ECFC co-culture, at 10 µM, stronger effect = higher value
[5] = GLP1 release stimulators, primary, NCI-H716, NPC library (AID 1117341); conditions: NCI-H716 cells, at 10 µM, stronger effect = higher value; note: reference of the scale not given here
[6] = HCT116 colon cancer cell growth inhibition, primary screen, CellTiter-Glo luminescence, NPC library (AID 1117342;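 active = compounds that lower survival of HCT116 colon cancer cells in the luminescence readout, no numeric limit stated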); conditions: at 20 µM (top of the series)
[7] = reduced SW480 viability measured with CellTiter-Glo, NPC library, primary (AID 1117343;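 active = compounds that lower viability of the colon cancer cells in the luminescence readout, with no numeric limit stated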); conditions: CellTiter-Glo luminescence; at 20 µM (top of the series)
[8] = NPC library primary testing for decreased DLD-1 cell viability via CellTiter-Glo (AID 1117346;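 active = compounds that lower survival of DLD-1 colon cancer cells in the luminescence readout, no cutoff given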); conditions: DLD-1 viability, CellTiter-Glo luminescence; at 20 µM (top of the series)

| Compound | nuclear beta-catenin stimulation ([1]; at 10 µM) | nuclear beta-catenin stimulation ([1]; stimulation, at 2 µM) | insulin secretion stimulation [2] | viability decrease [3] | tube area decrease [4] | GLP1 secretion stimulation [5] | inhibition of viability [6] | viability decrease (inhibition) [7] | viability decrease (inhibition) [8] |
| --- | --- | --- | --- | --- | --- | --- | --- | --- | --- |
| NCC(O)c1cccc(O)c1 (stereo not drawn) | -0.9% (inactive) | 0.5% | 0.5% (inactive) | -15% (inactive) | -16.5% (inactive) | 2.9% (inactive) | 4.5% (inactive) | 4.3% (inactive) | 5.4% (inactive) |
| Oc1c(Br)cc(Br)cc1Br | -0.6% (inactive) | -0.3% | -0.4% (inactive) | -83.3% (inactive) | 10% (inactive) | -3.7% (inactive) | -18% (inactive) | 32.1% (inactive) | 37.1% (inactive) |
| Cc1ccc([N+](=O)[O-])[c]2c1[O][Hg]2 | 20.9% (active) | 66.9% | 87.1% (active) | 99.5% (active) | 105% (active) | 64.6% (active) | 100% (active) | 134% (active) | 103% (active) |
| CNC(=O)NC(O)C(Cl)(Cl)Cl (stereo not drawn) | -0.4% (inactive) | -0.2% | -1% (inactive) | -2.1% (inactive) | -28.9% (inactive) | 3.1% (inactive) | -4.4% (inactive) | 19.7% (inactive) | -1.55% (inactive) |
| CCCOC(=O)c1cncn1C(C)c1ccccc1 (stereo not drawn) | 3.6% (inactive) | 0.7% | 4.8% (inactive) | -12.2% (inactive) | -7.5% (inactive) | 1.9% (inactive) | 11% (inactive) | -24.3% (inactive) | 18.7% (inactive) |
| O=C(O)c1ccc(=O)[nH]c1 | 0.4% (inactive) | 0.8% | 2.6% (inactive) | 3.2% (inactive) | -2.4% (inactive) | -0.3% (inactive) | 7.7% (inactive) | -13.1% (inactive) | -3.9% (inactive) |
| O=[N+]([O-])c1cc(I)c(O)c(I)c1 | 18.4% (inactive) | 0.7% | 5.5% (inactive) | 95% (active) | 106% (active) | -1% (inactive) | 93% (active) | 101% (active) | 98.8% (active) |
| S=C(SSC(=S)N1CCCCC1)N1CCCCC1 | 1.8% (inactive) | 0.4% | -2.6% (inactive) | -2.9% (inactive) | 8.9% (inactive) | -2.3% (inactive) | -14.8% (inactive) | 13.2% (inactive) | -3.5% (inactive) |
| NNc1ccccc1 | 0.8% (inactive) | 2.4% | -1.6% (inactive) | 14.6% (inactive) | 26.7% (inactive) | 3.7% (inactive) | -3.85% (inactive) | 45% (inactive) | 21.2% (inactive) |
| O=C(CCCCl)c1ccc(F)cc1 | -0.1% (inactive) | -0.7% | -0.9% (inactive) | -6.5% (inactive) | -3.6% (inactive) | 0.1% (inactive) | 3.2% (inactive) | -14.9% (inactive) | 5.8% (inactive) |
| COP(=S)(OC)SCN1C(=O)c2ccccc2C1=O | 0.4% (inactive) | 1.1% | -0.9% (inactive) | -8.95% (inactive) | 1.5% (inactive) | 0% (inactive) | -8.5% (inactive) | 6.9% (inactive) | 24.4% (inactive) |
| O=C(N[C@H]1N=C(c2ccccc2F)c2cccc3c2N(CC3)C1=O)c1cc2ccccc2[nH]1 | 1.3% (inactive) | 1.4% | 3.5% (inactive) | 44.4% (inactive) | 8.5% (inactive) | 1.8% (inactive) | 54.9% (active) | 56.9% (active) | 29.7% (inactive) |
| CC(Cc1ccccc1)NC=O (stereo not drawn) | -2.3% (inactive) | -0.1% | 1.5% (inactive) | -5.7% (inactive) | 1.3% (inactive) | -5.4% (inactive) | 8.8% (inactive) | 16.7% (inactive) | -4.6% (inactive) |
| C[N+]1(CCF)[C@@H]2CC[C@H]1CC(OC(=O)C(O)(c1ccccc1)c1ccccc1)C2 (stereo partly drawn) | -2.1% (inactive) | 0.7% | -0.1% (inactive) | 4.8% (inactive) | 16.4% (inactive) | 4.4% (inactive) | 5.8% (inactive) | -2% (active) | -1.5% (inactive) |
| O=C(Nc1ccc(Br)cc1)c1cc(Br)cc(Br)c1O | 28.9% (inactive) | 0.4% | -3% (inactive) | 98% (active) | 108% (active) | -3.5% (inactive) | 98.2% (active) | 94.4% (active) | 100% (active) |
| C[N+](C)(C)CCOC(=O)C(O)(c1ccccc1)c1ccccc1 | -1.8% (inactive) | -0.5% | 1.1% (inactive) | 98.1% (active) | -29.2% (inactive) | -2.6% (inactive) | 96.5% (active) | 98.8% (active) | 102% (active) |
| CN1C(=S)CN=C(c2ccccc2)c2cc(Cl)ccc21 | -0.4% (inactive) | 3.4% | 1.75% (inactive) | 65.8% (active) | 6.8% (inactive) | 1.6% (inactive) | 50.3% (active) | 77.5% (active) | 32.7% (inactive) |
